Mtb FBA inh: Mtb FBA enzyme inhibitors, primary screen, biochemical, fluorescence, strain H37Rv | Fructose-bisphosphate aldolase (Mycobacterium tuberculosis (strain ATCC 25618 / H37Rv)), … | purified M. tuberculosis FBA, fluorescence read-out | inhibition, % at 1 µM | 360,000 tested, 2.3% active; in the data active = inhibition above about 27%;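 also: 0% = vehicle and 100% = reference inhibitor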
Target sequence (P9WQA3 whole entry, looked up): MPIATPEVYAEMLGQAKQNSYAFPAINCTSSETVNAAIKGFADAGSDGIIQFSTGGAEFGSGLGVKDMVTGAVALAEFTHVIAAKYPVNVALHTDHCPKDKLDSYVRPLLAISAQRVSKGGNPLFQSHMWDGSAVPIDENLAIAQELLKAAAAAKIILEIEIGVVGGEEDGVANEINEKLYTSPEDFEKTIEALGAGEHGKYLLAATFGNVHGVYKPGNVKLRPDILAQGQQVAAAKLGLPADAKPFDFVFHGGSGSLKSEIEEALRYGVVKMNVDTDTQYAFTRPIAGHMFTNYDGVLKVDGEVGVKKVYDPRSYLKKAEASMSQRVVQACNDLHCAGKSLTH
GDH-TPI counter: GDH-TPI coupling enzyme inhibitors, primary screen, artefact control for M. tuberculosis FBA inhibitor project, biochemical, absorbance, full deck | 360,000 tested, 1.2% active | inhibition, % at 4.8 µM | AID 588335, 2011 | GDH-TPI coupled enzyme counterscreen, NADH absorbance; in the data active = inhibition above about 30%;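 also: 0% = DMSO wells and 100% = wells lacking the enzyme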
Bead autofluor: flagged as autofluorescent in microsphere protease counterscreen; 360,000 tested, 3.1% active; AID 624483; compound autofluorescence counterscreen, microsphere flow cytometry; stronger effect = higher value; fluorescence intensity (no concentration beside the values); in the data active = fluorescence intensity above about 16000; inconclusive = no clear call, values can overlap the other calls
BoNT F protease: BoNT/F light chain protease inhibitors, primary screen, biochemical, flow cytometry, MLPCN library; AID 588497, 2011; Multiplex microsphere protease cleavage assay; 360,000 tested, 0.22% active; Botulinum neurotoxin type F light chain protease (Clostridium botulinum); inhibition, % at 10 µM; in the data active = inhibition above about 35%, passing the limit was not always enough; inconclusive = no clear call, values can overlap the other calls; also: plate controls were buffer without enzyme for full effect and enzyme alone for no effect
Anthrax LF prot: Bacillus anthracis LF protease inhibitors, primary screen, biochemical, multiplex microsphere, MLPCN library. Lethal factor (Bacillus anthracis), P15917. multiplex microsphere protease cleavage assay. inhibition, % at 10 µM. 360,000 tested, 0.12% active. AID 588501, 2011; also: plate controls were buffer without enzyme for full effect and enzyme alone for no effect
BoNT-A LC inh2: BoNT/A light chain protease inhibitors, primary screen, biochemical, flow cytometry, MLPCN library; Botulinum neurotoxin type A light chain protease (Clostridium botulinum A str. ATCC 3502); multiplex microsphere protease substrate cleavage; inhibition, % at 10 µM; 360,000 tested, 0.17% active; AID 588499, 2011; also: plate controls were buffer without enzyme for full effect and enzyme alone for no effect
The depositor's hits bear a star; ? = inconclusive; . = no result shown; + = active, no number. Rows were chosen to be rich in hits. Some 6.6% of all compounds tested hit in one or more screens of this group. Rule as the data show it, unless noted: active = inhibition above about 30%; inconclusive = no clear call, values can overlap the other calls; inactive = below that.

SMILES	Mtb FBA inh	GDH-TPI counter	Bead autofluor	BoNT F protease	Anthrax LF prot	BoNT-A LC inh2
Cc1c(CC(=O)NCC(C)C)c(=O)oc2cc3c(cc12)CCC(C)(C)O3	140*	16	3619	-30	-10	1
CC(O)CNc1ccc(-c2n[nH]c(=O)c3ccccc23)cc1[N+](=O)[O-] (stereo unspecified)	-5	14	3111	13	-6	-2
CCC(C)n1c(S(=O)(=O)O)nc2ccccc21 (stereo unspecified)	0	-2	22449*	1	1	-1
C=CCONC(=O)c1cc(OCC(F)(F)F)ccc1OCC(F)(F)F	0	6	24141*	-3	-2	-3
O=S(=O)(c1ccc(Oc2ccc(S(=O)(=O)N(CCO)CCO)cc2)cc1)N(CCO)CCO	3	-7	2257	4	1	-2
COCCCNC(=O)c1cccn2c(=O)c3cc4ccccc4cc3nc12	-3	5	24282*	3	8	?
Cc1nc(N2CCC(C(N)=O)CC2)c2nnn(Cc3ccccc3)c2n1	3	-6	21409*	-2	4	-2
Cc1ccc(NS(=O)(=O)c2cccs2)nc1	17	7	5193	-4	-2	-3
O=S(=O)(/N=C(/Nc1ccccc1)c1ccccc1O)c1ccccc1	2	3	3358	0	-5	-1
COc1ccc(CCNC(=O)COc2ccc(N(C)S(=O)(=O)c3ccc(C)cc3)cc2)cc1OC	1	3	3687	8	-7	-1
CCOC(=O)C1CCCN(C(=O)Nc2ccccc2)C1 (stereo unspecified)	2	3	7255	11	1	1
CC1CCN(S(=O)(=O)c2cccc3cccnc23)CC1	0	-1	4561	-9	2	0
O=C(CN1CCCCC1)Nc1nnc(-c2ccc([N+](=O)[O-])cc2)s1	1	41*	.	.	.	.
Nc1ncnc2nc(SCCN3CCCCC3)[nH]c12	-1	8	16379*	0	-2	0
O=C(Nc1ccc(C(=O)O)cc1)/C(=C\C=C\c1ccccc1)NC(=O)c1ccccc1Br	-3	52*	4073	5	-2	2
COc1ccc(/C=C/c2nnc(NC(=O)CSc3ccc(C)cc3)s2)cc1	2	-6	5811	-6	-6	0
C=CCn1c(N)c(C(=O)NCCC2=CCCCC2)sc1=S	2	35*	16404*	-4	-5	-1
CC1(C)OC(=O)C(=NNc2ccc(Cl)cc2)C(=O)O1	-3	16	22457*	-7	-1	-4
C[n+]1ccc(C(=O)N/N=C/c2ccco2)cc1	1	12	2122	0	0	-1
O=C(NCCC1=CCCCC1)C1CCN(S(=O)(=O)N2CCOCC2)CC1	-1	-9	20881*	-4	-2	-2
CC(NS(=O)(=O)c1ccccc1)C(N)=O (stereo unspecified)	-2	2	17096*	-3	-7	-2
CC1CCCN(CCCNC(=O)c2coc3nc4ccccc4nc23)C1 (stereo unspecified)	155*	1	4028	-9	-1	0
O=C(NCc1ccccc1Cl)c1ccc(Cn2cc(C(F)(F)F)ccc2=O)cc1	-1	12	17060*	-6	-1	-3
O=C(Nc1ccccc1)N1CCCC(c2nc(-c3ccc(F)cc3)no2)C1 (stereo unspecified)	-8	7	4275	?	6	1
Cc1nc2c(n1O)CCC/C2=N\O	2	6	3266	4	-2	0
SMILES	Mtb FBA inh	GDH-TPI counter	Bead autofluor	BoNT F protease	Anthrax LF prot	BoNT-A LC inh2
NC(=S)Nc1ccc(Cl)c(Cl)c1	4	-3	4462	?	52*	-1
O=C(NC1CCSc2ccccc21)c1cccc([N+](=O)[O-])c1 (stereo unspecified)	0	14	5568	8	3	-4
Cc1ccc(NC(=O)CN2C(=O)COc3ccc(C)cc32)nc1	1	-4	21570*	6	-2	4
O=C(NCc1cccnc1)C(=O)NCC1OCCCN1S(=O)(=O)c1cc(F)ccc1F (stereo unspecified)	1	-3	3405	2	-2	0
CCCCC1(C)OC(=O)C(=Cc2c[nH]c3ccccc23)C(=O)O1 (stereo unspecified)	-1	5	2681	-7	-1	-1
CSc1nc(C)cc(OCC(=O)N/N=C/c2ccccc2O)n1	3	11	2176	-1	1	0
O=C(O)CCNS(=O)(=O)c1ccc(Oc2ccccc2Cl)cc1	-2	12	17172*	-2	-3	-2
CCCCCOC(=O)CSc1n[nH]c(=O)[nH]c1=O	0	1	22105*	4	2	2
COc1ccccc1C1C(C(C)=O)=C(O)C(=O)N1c1ccc(O)cc1 (stereo unspecified)	-1	42*	4009	?	-10	?
COc1ccc(N=Cc2oc3ccc4ccccc4c3c2O)cc1	-14	7	3734	0	3	8
Cc1ccc(C(c2cc(Br)ccc2O)N2CCSCC2)cc1 (stereo unspecified)	1	2	3963	-2	4	0
CCCCn1c(SCC(=O)Nc2cc(C)on2)nc2c1c(=O)n(C)c(=O)n2C	-3	-14	9657	-3	-1	0
O=C(O)CCCNS(=O)(=O)c1cccc2nsnc12	0	9	3928	0	-2	2
O=C1N/C(=N\N=C\c2cccnc2)SC1Cc1ccc(SC(F)F)cc1 (stereo unspecified)	2	5	.	.	.	.
Cc1c(OCC(=O)NCc2ccccn2)ccc2c3c(c(=O)oc12)CCCC3	2	7	5456	0	-3	2
CCOc1ccc(C(=O)CSCC(=O)O)cc1	1	9	4752	-2	-2	-1
CCc1cc(=O)oc2cc(OC(=O)c3ccco3)ccc12	+	3	5562	8	0	1
CCOC(=O)CSc1nc2c(c(=O)[nH]c(=O)n2C)n1C/C=C(/C)Cl	-1	1	24116*	0	-3	?
O=C(CCSc1nnc2ccc3ccccc3n12)Nc1ccc(F)cc1	7	17	3449	9	1	1
O=C(CN1CCOCC1)NN1CC(=O)N(c2ccc(Cl)cc2)CC1=O	0	-1	4448	-14	-3	-1
Cc1n[nH]c(=S)n1/N=C/c1ccccc1OCc1ccc(Cl)cc1	2	-4	19713*	-2	1	?

From PubChem BioAssay
